High-throughput results: PubChem BioAssay, several laboratories
CHT PAM: allosterically activates the human high affinity choline transporter; Q9GZV3; CHT-expressing cells, membrane potential dye, choline EC20; active compounds read high; LV-AA mutant CHT in HEK293 cells; B-score at 10 µM; 0.49% of 310,000 active;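 active means initial fluorescence not abnormally high and integrated response B-score, plate-corrected, over 3 SD above library mean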
AI-2 QS modul: Vibrio harveyi AI-2 quorum sensing modulation; Vibrio harveyi JMH597 AI-2 luminescence/OD600 ratio, 9 h; active compounds read low; strain lacks LuxN and CqsS sensors; 0 = neutral-control median; activity change, % at 7.5 µM; 0.4% of 300,000 active; AID 2094; in the data active means activity change below about -75%, passing the limit was not always enough;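 further: luminescence divided by OD600 gain over 9 h not by final OD600 alone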
CHT inh: human CHT choline transport inhibition. Q9GZV3. CHT-expressing cells, membrane potential dye, choline response; active compounds read low. B-score at 10 µM. 0.86% of 310,000 active. AID 488975;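 active means B-score over 3 SD under the library average, and starting fluorescence ratio not unusually high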;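 further: choline stimulus applied at its EC90 after an EC20 pre-addition; B-score computed on integrated fluorescence ratio after choline addition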
PREPL inh: human PREPL enzyme inhibition | Q4J6C6 | recombinant PREPL, fluorescence polarization activity-based probe | inhibition, % at 5.96 µM | 0.68% of 320,000 active; in the data active means inhibition above about 43%;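 further: 0% = enzyme with DMSO and 100% = wells lacking enzyme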
Target sequence (Q4J6C6 whole entry, looked up): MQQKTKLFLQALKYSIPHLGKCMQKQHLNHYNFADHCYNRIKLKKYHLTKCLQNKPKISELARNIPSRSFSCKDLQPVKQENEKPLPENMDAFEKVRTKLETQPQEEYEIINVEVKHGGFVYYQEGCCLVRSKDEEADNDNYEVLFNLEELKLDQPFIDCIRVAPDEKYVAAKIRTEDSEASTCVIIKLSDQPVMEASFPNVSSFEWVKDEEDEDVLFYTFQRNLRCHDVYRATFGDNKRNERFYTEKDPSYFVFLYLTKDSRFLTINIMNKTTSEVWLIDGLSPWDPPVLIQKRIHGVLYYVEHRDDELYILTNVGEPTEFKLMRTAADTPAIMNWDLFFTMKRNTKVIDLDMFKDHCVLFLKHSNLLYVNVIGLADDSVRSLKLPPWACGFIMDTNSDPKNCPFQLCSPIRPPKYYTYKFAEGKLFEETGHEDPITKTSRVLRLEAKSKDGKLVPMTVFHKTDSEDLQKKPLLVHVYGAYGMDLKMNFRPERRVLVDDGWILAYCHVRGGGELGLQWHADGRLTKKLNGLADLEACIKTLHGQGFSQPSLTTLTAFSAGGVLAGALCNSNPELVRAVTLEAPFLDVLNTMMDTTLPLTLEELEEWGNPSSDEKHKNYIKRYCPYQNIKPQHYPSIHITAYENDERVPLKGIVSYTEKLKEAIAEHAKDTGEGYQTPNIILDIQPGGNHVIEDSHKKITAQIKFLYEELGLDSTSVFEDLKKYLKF
ALR inh: inhibitors of human sulfhydryl oxidase ALR. P55789. purified ALR, DTT oxidation, H2O2 HRP-luminol luminescence. inhibition, % (no concentration beside the values). 3.8% of 290,000 active. AID 485317;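 active means mean replicate inhibition above about 79%, with every replicate also reaching it, limit read from the data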
The depositor's hits bear a star. Shown are actives, neighbours in structure and some others; about 5% of the full set was active somewhere.

`CC(C)CC(=O)Nc1ccc(C(=O)COC(=O)Cc2n[nH]c(=O)c3ccccc23)cc1` gave PREPL inh -6 and ALR inh -3.
`CCCC(=O)Nc1ccc(N2CCCCC2)cc1` gave CHT PAM inactive, AI-2 QS modul 25, CHT inh inactive, PREPL inh 1 and ALR inh 82*.
Clc1ccc(CSc2nc3ccncc3[nH]2)cc1 was read as CHT PAM inactive, AI-2 QS modul inconclusive, CHT inh inactive, PREPL inh 5 and ALR inh 90*.
Screening COc1ccc(-c2csc(N(CCCN(C)C)C(=O)c3ccccc3Cl)n2)cc1 returned CHT PAM inactive, AI-2 QS modul -10, CHT inh -8.8*, PREPL inh -45 and ALR inh -15.
`CC(C)n1nnnc1C(c1ccc(F)cc1)N1CCN(C2CCCC2)CC1` (centres undefined) gave AI-2 QS modul 20.
Screening COc1ccc(CCNC(=O)C(=O)NCC2OCCN2C(=O)c2ccc(Cl)cc2)cc1 (centres undefined) returned CHT PAM inactive, AI-2 QS modul 3, CHT inh inactive, PREPL inh 11 and ALR inh -1.
Cc1ccc(NC(=O)COc2ccc(Br)cn2)cc1 was read as CHT PAM inactive, AI-2 QS modul -18, CHT inh inactive, PREPL inh 8 and ALR inh -21.
For O=C(CSc1nc2ccccc2s1)N1CCCCC1 the results were CHT PAM inactive, AI-2 QS modul 34, CHT inh inactive, PREPL inh 26 and ALR inh 99*.
`Cc1cc(C)c(NC(=S)NC(CO)(CO)CO)c(C)c1` gave CHT PAM inactive, AI-2 QS modul -8, CHT inh inactive, PREPL inh 1 and ALR inh -1.
For CC(=C/c1ccccc1)/C=N/n1c(-c2ccco2)n[nH]c1=S the results were CHT PAM inactive, AI-2 QS modul 39, CHT inh inactive, PREPL inh 3 and ALR inh 97*.
`S=c1[nH]nc(-c2ccco2)n1/N=C/c1cccc(Cl)c1Cl` gave CHT PAM inactive, AI-2 QS modul 99, CHT inh inactive, PREPL inh 5 and ALR inh 96*.
O=C(C1=C[C@H](c2ccccc2)C[C@H](OCc2ccc(CO)cc2)O1)N1CCOCC1 was read as CHT PAM inactive, AI-2 QS modul 15, CHT inh inactive, PREPL inh 19 and ALR inh -15.
Cc1cc(C)c(C(=O)N2CCCC(Nc3ccc(C)c(C)c3)C2)o1 (centres undefined) was read as CHT PAM inactive, AI-2 QS modul 5, CHT inh inactive, PREPL inh 13 and ALR inh 99*.
`S=c1[nH]nc(C2CCCCC2)n1/N=C/c1ccccc1Cl` gave CHT PAM inactive, AI-2 QS modul -13, CHT inh inactive and PREPL inh 23.
For CCC(=O)Nc1ccc(S(=O)(=O)Nc2nccs2)cc1 the results were CHT PAM inactive, AI-2 QS modul 17, CHT inh inactive, PREPL inh 0 and ALR inh 0.
For CCOc1ncccc1C(=O)OCC(=O)Nc1cccc(C(C)=O)c1 the results were CHT PAM inactive, AI-2 QS modul -1, CHT inh inactive, PREPL inh 20 and ALR inh -6.
CCn1c(N)c(C(=O)NCCOC)sc1=S was read as CHT PAM inactive, AI-2 QS modul 26, CHT inh inactive, PREPL inh 15 and ALR inh 100*.
O=C1CCc2cc(S(=O)(=O)NC(C(=O)NCc3cccnc3)c3ccccc3)ccc2N1 (centres undefined) was read as CHT PAM inactive, CHT inh inactive and PREPL inh -7.
Screening O=C(CSc1c2c(nc3ccccc13)CCCC2)NCc1ccco1 returned CHT PAM inactive, AI-2 QS modul 15, CHT inh inactive, PREPL inh 4 and ALR inh 98*.
`COc1cccc(N/N=C/c2cccc(Br)c2O)c1` gave CHT PAM inactive, AI-2 QS modul 10, CHT inh inactive, PREPL inh 17 and ALR inh 99*.
For CC(=O)Nc1ccc(NC(=O)c2ccnn2C)cc1 the results were CHT PAM inactive, AI-2 QS modul -7, CHT inh inactive, PREPL inh -9 and ALR inh -3.
`COC(=O)c1c(C)[nH]c(C(=O)C(C)OC(=O)c2c(C)noc2C)c1C` (centres undefined) gave PREPL inh 11 and ALR inh -1.
Cc1ccc(C(OC(=O)c2ccco2)C(=O)NC(C)(C)C)cc1 (centres undefined) was read as CHT PAM inactive, AI-2 QS modul -1, CHT inh inactive, PREPL inh 6 and ALR inh -8.
Screening Cc1[nH]c2ccccc2c1/C=N\NC(=O)c1ccco1 returned CHT PAM inactive, AI-2 QS modul -3, CHT inh inactive and ALR inh 58.
Screening Cc1nn(CC(=O)NCc2ccc(-n3cccn3)cc2)c(C)c1[N+](=O)[O-] returned CHT PAM inactive, AI-2 QS modul -2, CHT inh inactive, PREPL inh 10 and ALR inh -16.
For CC(=O)c1cc(Cl)ccc1OCC(=O)Nc1cccc(S(=O)(=O)N2CCCC2)c1 the results were PREPL inh 2.
`CCc1ccc(OCC(=O)NC(NC(=S)Nc2ccc(Cl)cc2)C(Cl)(Cl)Cl)cc1` (centres undefined) gave CHT PAM inactive, AI-2 QS modul 4, CHT inh inactive, PREPL inh 7 and ALR inh -1.
`O=C(O)c1ccc(/C=C2\CCCc3c2nc2ccccc2c3C(=O)O)cc1` gave CHT PAM inactive, AI-2 QS modul 18, CHT inh inactive, PREPL inh -9 and ALR inh -12.
O=C(CN1CCN(c2ccccc2F)CC1)c1ccc(O)c(O)c1 was read as CHT PAM inactive, AI-2 QS modul 5, CHT inh inactive and ALR inh 99*.
Screening O=C(NCc1n[nH]c(=S)n1-c1ccc(Cl)c(Cl)c1)c1ccc(S(=O)(=O)N2CCCCC2)cc1 returned CHT PAM inactive, AI-2 QS modul -2, CHT inh inactive, PREPL inh 6 and ALR inh 89*.
For Oc1c(C=NCc2ccncc2)sc2ccccc12 the results were CHT PAM inactive, AI-2 QS modul -7, CHT inh inactive, PREPL inh 11 and ALR inh 83*.
